Results reported in the antibiotic and cytotoxicity screens of Wong et al. (2023).
About 3,300 (8.5%) of roughly 39,000 compounds were called active. This excerpt belongs to a sample that is enriched for actives.

test system: HepG2; assay: cytotoxicity call (relative viability < 0.9); details: 10 µM

| Structure (SMILES) | cytotoxicity call |
| --- | --- |
| O=C(c1ccccc1O)N1CCOCC1 | inactive |
| CC[C@H]1OC(=O)[C@H](C)[C@@H](O[C@H]2C[C@@](C)(OC)[C@@H](O)[C@H](C)O2)[C@@H](C)[C@@H](O[C@H]2O[C@H](C)C[C@H](N(C)C)[C@H]2O)[C@](C)(O)C[C@@H](C)C(=O)[C@H](C)[C@@H](O)[C@]1(C)O | inactive |
| O=C(CCCCC(=O)N/N=C/[C@H](O)[C@@H](O)[C@H](O)[C@H](O)CO)NO | inactive |
| Cc1noc(C)c1S(=O)(=O)Nc1ccc2c(c1)C(=O)N([C@@H](C)CO)C[C@@H](C)[C@H](CN(C)S(C)(=O)=O)OCCCC[C@@H](C)O2 | inactive |
| C=C1CCC2C(C)(CO)C(O)CCC2(C)C1CC=C1C(=O)OCC1O (stereo unspecified) | active |
| CCOc1ccnc2c1c(=O)n(CC(N)=O)c(=O)n2C | inactive |
| CO[C@@H]1CN(C)C(=O)c2cc(NS(=O)(=O)CC(F)(F)F)ccc2OC[C@@H](C)N(Cc2ccccn2)C[C@@H]1C | inactive |
| C[C@H]1CCCCO[C@H](CN(C)S(=O)(=O)c2cn(C)cn2)[C@@H](C)CN([C@@H](C)CO)C(=O)c2cc(NC(=O)Nc3ccc(C(F)(F)F)cc3)ccc2O1 | inactive |
| CC1(C)CC[C@]2(C(=O)O[C@H]3O[C@@H](CO)[C@@H](O)[C@@H](O)[C@@H]3O)CC[C@]3(C)C(=CC[C@H]4[C@@]5(C)C[C@@H](O)[C@H](O[C@H]6O[C@H](C(=O)O)[C@@H](O)[C@@H](O)[C@@H]6O)C(C)(C)[C@@H]5CC[C@]43C)[C@@H]2C1 | inactive |
| C[C@@H]1CCCCO[C@H](CN(C)C(=O)Nc2ccc(C(F)(F)F)cc2)[C@@H](C)CN([C@H](C)CO)C(=O)c2cc(N(C)C)ccc2O1 | inactive |
| CO[C@H](CN(C)S(=O)(=O)c1cn(C)cn1)[C@H](C)CN(C(=O)Nc1ccc(C(F)(F)F)cc1)[C@H](C)CO | inactive |
| COCC(=O)N1C[C@@H](C)[C@@H](OC)CN(C)C(=O)c2ccc(NC(=O)c3cc(C)on3)cc2OC[C@@H]1C | inactive |
| OCCN1CCN(c2ncnc3c2ncn3[C@H]2CN(Cc3cccc(C(F)(F)F)c3)C[C@@H](CO)O2)CC1 | inactive |
| C[C@H]1CN([C@@H](C)CO)C(=O)c2cc(NC(=O)C3CCCCC3)ccc2O[C@H]1CN(C)C(=O)Nc1ccc(C(F)(F)F)cc1 | inactive |
| COc1ccc(-c2cnc3c(c2)C(=O)N([C@H](C)CO)C[C@H](C)[C@@H](CN(C)C(=O)Cc2ccncc2)O3)cc1 | inactive |
| CCCN(CCC)S(=O)(=O)c1ccc(C(=O)N(c2cccc(SC)c2)[C@H]2OC(=O)c3ccccc32)cc1 | inactive |
